Here are results for 103 compounds from PubChem BioAssay AID686979 (National Center for Advancing Translational Sciences (NCATS), 2013).

The structures appear in SMILES notation. Where “and” joins values, the source holds several entries; their conditions need not be identical. Equal values may be shown once. Screen size: about 420,000 compounds; about 50,000 (12%) were called active. Entries that show only a call come without a potency. Roughly 26% stayed inconclusive and do not appear here. Calls follow the shape of the dose curve; as a rule, active = well fitted inhibition curve with a large enough effect; inconclusive = small, poorly fitted or top-dose-only effect; inactive = flat fitted curve, though single readings scatter. The sample as a whole holds a higher share of actives than the screen did.
Potency is read from the fitted curve at half-maximal effect.

A short description of this test: qHTS for Inhibitors of human tyrosyl-DNA phosphodiesterase 1 (TDP1): qHTS in cells in presence of CPT. Also: nearly all actives have a fitted effect of over 55% in size. The settings on record: chicken DT40 Tdp1-/-;hTDP1 cells + 20 nM CPT, ATP luminescence, 48 h; series mostly up to 46.2 µM. In outline:
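Chicken DT40 Tdp1-/- cells complemented with human TDP1, 400 cells/well, exposed to compounds plus 20 nM camptothecin for at least 48 h at 37 C; viability read as ATP content by CellTiter-Glo luminescence.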
As to `Cc1cc(C)n2nc(C(=O)OC(C)C(=O)c3cc(C)c(C)cc3C)nc2n1` (stereo not drawn), the Potency entry is “inactive”. For `Cc1ccc(C2(C(F)(F)F)N=C3Sc4cc(C)cc(C)c4N3C(=O)N2)cc1` (stereo not drawn), the Potency entry was “inactive”. The value for `CC(=O)NCCC(=O)Nc1nc(-c2ccc3c(c2)OCCO3)cs1` was “inactive”; that for `COCCNC(=O)CSc1nc(N)c(NC(=O)c2ccco2)c(=O)[nH]1` was “inactive”; that for `CS(=O)(=O)c1ccc(-c2nnn(CC(=O)Nc3ccc4c(c3)OCCO4)n2)cc1` was “inactive”. The entry for `CCOC(=O)C(C)n1cnc2scc(-c3ccc(C)c(C)c3)c2c1=O` (stereo not drawn) is “inactive”. The entry for `COc1cccc(NC(=O)C(=O)NCC(c2ccc3c(c2)OCO3)N2CCN(C)CC2)c1` (stereo not drawn) is “inactive”.

For `N#CC1=C(N)Oc2c(sc3ccccc23)C1c1ccco1` (stereo not drawn), the Potency is 7.31 µM (active). The entry for `O=C(CSc1nnc(Cc2ccccc2)n1-c1ccccc1)N1CCOCC1` is “inactive”; for `COc1ccccc1OCCNC(=O)c1cc([N+](=O)[O-])cc([N+](=O)[O-])c1` it is “inactive”; for `CC(C)c1nc(SCC(=O)NC(=O)NC(C)(C)C)n[nH]1` it is “inactive”.

Regarding `CC1Cn2c(nnc2-c2cccs2)S1` (stereo not drawn), the Potency entry is “inactive”. On to `CCCCNS(=O)(=O)CCNCc1ccccc1OC`, for which the Potency entry was “inactive”. The value for `CS(=O)(=O)c1ccc(-c2nnc(NC(=O)c3ccc4c(c3)OCCO4)o2)cc1` was “inactive”; that for `CCc1nc2ccc(C(=O)NC3CCN(Cc4ccccc4)CC3)cn2c1N(C)CCN1CCOCC1` was “inactive”.

Regarding `CCCCn1c(N)c(N(CCC(C)C)C(=O)CC2OC(=O)c3ccccc32)c(=O)[nH]c1=O` (stereo not drawn), the Potency result is “inactive”. The value for `COc1cc(NC(=O)c2cncc(-c3ccc(C#N)cc3)c2)cc(C(=O)Nc2cccc(C(F)(F)F)c2)c1` was 8.2 µM (active) and 16.4 µM (active); that for `COc1ccc(/C=C2\SC(=S)N(CCC(=O)Nc3ccccn3)C2=O)cc1OC` was “inactive”; that for `N#Cc1ccc(Oc2ccc(C(F)(F)F)cc2NC(=O)c2ccc(F)cc2)cc1` was “inactive”. The value for `CC(C)n1cnc2c(Nc3cccc(Cl)c3)nc(N(CCO)CCCO)nc21` was 10.3 µM (active); that for `COc1ccc(CNC(=O)CSc2n[nH]c(N)n2)cc1OC` was “inactive”; that for `CC(C)(C)OC(=O)NC(Cc1ccccc1)C(=O)NC(CSC1CCCCO1)C(=O)NN` (stereo not drawn) was “inactive”. Consider `NC(=O)c1ccsc1NC(=O)COC(=O)COc1ccc(C=O)cc1`, for which the Potency result was “inactive”. The entry for `O=C(Nc1ccc(Cl)cc1)c1csc([C@@H]2O[C@H](CO)[C@H](O)[C@H](O)[C@H]2O)n1` is “inactive”; for `O=C(CCc1nc(CN2CCN(S(=O)(=O)c3ccc(Br)cc3)CC2)no1)N1CCCCC1` it is “inactive”.

Turning to `O=C(c1c(Cl)cccc1Cl)N1CCN(c2cccc3[nH]ccc23)CC1`, the Potency entry was “inactive”.

With `CNc1cc(-c2c(C)noc2C)ncn1`, the Potency was 13 µM (active). For the compound `CCn1cc(C(=O)N(C)Cc2ccccc2)c(=O)c2cc(S(=O)(=O)N3CCCCCC3)ccc21`, the Potency result is “inactive”. In the case of `NC1=NC2(CCCCC2)N(c2ccc(F)cc2F)C(N)=N1`, the Potency result is “inactive”.

Take `Cn1nccc1C(=O)NC1CCCc2c1cnn2-c1ccc(F)cc1F` (stereo not drawn): the Potency is 1.46 µM (active). For the compound `COCc1[nH][nH]c(=O)c1C=Nc1ccc(F)cc1F`, the Potency result was “inactive”. For the compound `O=C(Cn1c(-c2cncs2)nc2ccccc21)NC1CCCC1`, the Potency entry was “inactive”. The entry for `O=C(NC(CC(=O)N1CCN(c2ccccc2)CC1)c1ccccc1)c1ccccc1Cl` (stereo not drawn) is “inactive”. On to `CS(=O)(=O)c1ccc2nc(NC(=O)c3ccc(N4CCCC4=O)cc3)sc2c1`, for which the Potency result is “inactive”.

`O=C(CSc1nnc(Cn2cnc3ccccc32)o1)c1ccccc1`: the Potency was 11.6 µM (active). The value for `COCCNC(=O)CSc1nc2sccc2c(=O)n1-c1ccccc1` was “inactive”; that for `O=C(CCc1nc2sc3c(c2c(=O)[nH]1)CCCC3)NCC(=O)Nc1ccccc1Br` was “inactive”; that for `CC(=O)NCc1ccc(-c2csc(NC(=O)CCCc3nc4ccccc4c(=O)[nH]3)n2)cc1` was “inactive”. For `Cn1cnc(S(=O)(=O)N2C[C@@H](O)COC[C@@H]3O[C@H](CC(=O)NC4CCC4)CC[C@H]32)c1`, the Potency result was “inactive”.

For the compound `Cc1cc(NC(=O)CCC2COc3ccccc3O2)no1` (stereo not drawn), the Potency result was “inactive”. Consider `Cc1cc(C)c(S(=O)(=O)c2ccccc2)c(OC(=O)c2c(F)cccc2Cl)n1`, for which the Potency entry is “inactive”.

As for `Cc1cnc(C)c(-c2cc(F)c3c(c2)CC(CNC(=O)c2cccc(Cn4cccn4)c2)O3)n1` (stereo not drawn), the Potency entry was “inactive”.

Consider `COc1cc(NC(=O)COc2ccccc2Cl)ccc1NC(=O)C(C)C`, for which the Potency result is “inactive”. Consider `Cc1c(C(=O)N/N=C/c2ccccc2)[nH]c2c([N+](=O)[O-])cccc12`, for which the Potency was 0.651 µM (active).

In the case of `COc1ccc(S(=O)(=O)N2CCOC23CCN(S(=O)(=O)c2ccc([N+](=O)[O-])cc2)CC3)cc1`, the Potency is 11.6 µM (active).

Turning to `O=S(=O)(c1ccc(Br)cc1)n1ccc2ccccc21`, the Potency was 13 µM (active).

In the case of `CC(C#N)(NC(=O)CN1CCN(S(=O)(=O)c2cc(C(F)(F)F)ccc2Cl)CC1)C1CC1` (stereo not drawn), the Potency result is “inactive”. `O=C(Nc1ccc2c(c1)OCO2)C1CC(c2c(F)cccc2Cl)=NO1` (stereo not drawn): the Potency entry was “inactive”. The figure for `COc1ccc(Cl)cc1NC(=O)CSc1nc(-c2cccs2)cc(C(F)(F)F)n1` is 23.1 µM (active). The value for `CN(Cc1ccccc1)C(=O)CCc1ccccc1` was “inactive”. `N#Cc1ccc(CSc2ncccn2)cc1`: the Potency result was “inactive”. The entry for `COc1cccc(NC(=O)C/C(C)=N/NC(=O)C2CCCCC2)c1` is “inactive”; for `Cc1ccc(CN2CC(C(=O)NNC(=O)Cn3ccc(C(F)(F)F)n3)CC2=O)cc1` (stereo not drawn) it is “inactive”; for `CCOc1cc(C(=O)Nc2c(C)ccc3nsnc23)cc(OCC)c1OCC` it is “inactive”.

Take `Cc1cccc(N2CCN(c3c(CN4CCCC4)c(=O)oc4ccccc34)CC2)c1C`: the Potency result was “inactive”. The value for `Cc1cc(-c2ccccc2)nc(N2CCC(C(=O)NC34CC5CC(CC(C5)C3)C4)CC2)n1` was “inactive”; that for `CCOc1cc(C(=O)O)ccc1OCCOc1ccccc1` was “inactive”. `COCCNC(=O)c1ccc(-n2c(SCc3cccnc3)nc3ccccc3c2=O)cc1`: the Potency entry was “inactive”. The figure for `Cc1cccc(NC(=O)COC(=O)c2ccccc2OCc2cccc(Br)c2)c1` is 17.8 µM (active); for `Cc1cccc(NC(=O)COC(=O)CCc2ccccc2)c1C` it is “inactive”; for `COc1ccc(NC(=O)CNC(=O)Cc2ccccc2)cc1OC` it is “inactive”. Turning to `O=C1[C@H]2[C@@H](c3ccc(C(F)(F)F)cc3)N[C@]3(CCCN(Cc4ccc(Br)cc4)C3=O)[C@H]2C(=O)N1Cc1ccccc1`, the Potency result is “inactive”. As to `O=C(COC(=O)CCc1nc2ccccc2c(=O)[nH]1)Nc1ccc(N2CCOCC2)cc1`, the Potency result is “inactive”.

For `CCOc1ccc(-c2nnn(CC(=O)N3CCN(c4ccc(OC)cc4)CC3)n2)cc1OCC`, the Potency entry is “inactive”. The value for `COc1ccc(/C(=N\O)c2nccc3cc(OC)c(OC)cc23)cc1OC` was “inactive”; that for `CCN1CCC2(CC1)N=C(c1ccc(F)cc1)C(=S)N2C(=O)c1ccc(C)cc1` was 8.2 µM (active); that for `CCNS(=O)(=O)c1ccc(CCC(=O)N2CCN(c3ccc(OC)cc3)CC2)cc1` was “inactive”. The entry for `Cc1ccc(S(=O)(=O)N2CCCC2CO)cc1` (stereo not drawn) is “inactive”. The value for `CCOCC(=O)Nc1sc2c(c1C(=O)OCC)CCCC2` was “inactive”; that for `COc1cc2ccccc2cc1C(=O)Nc1ccc(N2CCOCC2)cc1` was “inactive”.

For `COc1ccc(NC(=O)C2CCC(CNS(=O)(=O)c3csc(C(N)=O)c3)CC2)cc1OC` (stereo not drawn), the Potency entry was “inactive”. Regarding `CCCCCCCCCCCCCCCCO`, the Potency entry was “inactive”. The figure for `Cc1ccccc1-c1nc(NC(C)C)nc2cc(-c3ccccc3)sc12` is 16.4 µM (active).

With `CC(=O)c1cccc(NC(=O)Nc2ccc(C)cc2)c1`, the Potency entry is “inactive”. `O=C(Nc1ccccc1Cl)/C(Cl)=C(\Cl)S(=O)c1ccccc1` (stereo not drawn): the Potency is 0.164 µM (active). The entry for `CCOc1cc(NS(=O)(=O)c2ccc(OC)cc2)c(OCC)cc1NC(C)=O` is “inactive”; for `CCOC(=O)c1ccccc1NS(=O)(=O)c1c(C)nc2sccn2c1=O` it is “inactive”; for `Cc1ccc(-c2ccc(CCC(=O)O)n2-c2ccc(C(N)=O)cc2)cc1` it is “inactive”.

Consider `COc1ccc(C)c(Cn2c(-c3nonc3N)nc3ccccc32)c1`, for which the Potency is 2.59 µM (active). With `COc1ccccc1N1CCN(CCCNC(=O)c2cnn(-c3ccccc3Cl)c2C2CCN(C(=O)OC(C)(C)C)CC2)CC1`, the Potency was 8.2 µM (active). `COc1cc(OC)cc(-c2c(C#Cc3ccsc3)c3cc(-c4ccc(OC)cc4F)ccc3n2C)c1`: the Potency result is “inactive”. Consider `COc1ccc(-c2nnc(SCC(=O)c3ccco3)n2-c2ccccc2)cc1`, for which the Potency result was “inactive”. The value for `O=C(CSc1nnc(-c2ccccc2O)o1)NC1CCCCC1` was “inactive”; that for `Cn1nc(-c2ccccc2)c(CSc2cccc(Cl)c2)c1Cl` was 16.4 µM (active). Consider `CCCNC(=O)c1cc(C2CCCCN2S(=O)(=O)c2ccc(C#N)cc2)on1` (stereo not drawn), for which the Potency entry was “inactive”. The entry for `Cc1cc(C)nc(NS(=O)(=O)c2ccc(NC(=O)c3cc(=O)c4ccc(C)c(C)c4o3)cc2)n1` is “inactive”; for `CC(C)(C)C(=O)Cn1c(NCCO)nc2ccccc21` it is “inactive”. `CCc1ccc2c(c1)NC(=O)C2(C)Cc1ccc(OC(F)(F)F)cc1` (stereo not drawn): the Potency is 20.6 µM (active). The value for `O=C(CSc1nc(-c2ccco2)cc(C(F)(F)F)n1)N1CCc2ccccc2C1` was “inactive”; that for `COc1ccc(N(CC(=O)NCCSCc2cccc(Cl)c2)S(C)(=O)=O)cc1` was “inactive”. With `Cc1ccc(-c2nc(-c3ccncc3)no2)c(C)c1`, the Potency result was “inactive”. The entry for `COc1cc(NC(=O)CN2CCN(S(=O)(=O)c3ccc(Br)cc3)CC2)cc(OC)c1` is “inactive”.

`Cc1cc(C)c(-c2csc(NC(=O)CCCc3nc4ccccc4c(=O)[nH]3)n2)c(C)c1`: the Potency is 18.4 µM (active). The entry for `CN=C1C=C/C(=N/N=c2\ccn(O)cc2C)C=C1C` is “inactive”; for `Cc1cc(-c2ccc(S(=O)(=O)N3CCc4ccccc4C3)s2)on1` it is “inactive”. Take `CCOC(=O)/C(C#N)=C/c1cn(CCC(=O)O)nc1-c1ccc(Br)cc1`: the Potency result was “inactive”.

As to `Cc1ccc(C)c(NC(=S)NNC(=S)Nc2ccc(C(C)C)cc2)c1`, the Potency entry was “inactive”.

Take `Cc1ccc(C(=O)Nc2ccc3[nH]c(=O)c(=O)[nH]c3c2)cc1`: the Potency entry is “inactive”.

Consider `C=C1C(=O)OC2C1CCC(C)=CCCC1(C)OC21` (stereo not drawn), for which the Potency is 1.64 µM (active). As to `Cc1ccc(CSCC(=O)N(C)CC(=O)Nc2ccc(C)cc2)cc1`, the Potency entry is “inactive”. The value for `COc1ccc(C(CCNCc2ccccc2F)c2ccc(F)cc2)cc1` (stereo not drawn) was 16.4 µM (active). The entry for `CCCOc1cc(C)c(S(=O)(=O)n2nnc3ccccc32)cc1C` is “inactive”; for `O=C(NC1CCCCC1)C1CCC(CNS(=O)(=O)c2ccccc2)CC1` (stereo not drawn) it is “inactive”.
